# Source: PubChem BioAssay AID743419 (Vanderbilt Specialized Chemistry Center, 2014)
# Target: Metabotropic glutamate receptor 5 (Homo sapiens) (UniProt P41594)
# Experiment: off-target activity check on mGlu5 receptor – cell-based, calcium fluorescence, glutamate curve fold shift, selectivity assay for mGlu8/mGlu7 PAM project, profiling panel (AID 743419)
# Details: mGlu5 cells, Fluo-4 calcium, glutamate CRC shift; glutamate EC50 fold shift; at 10 µM; stronger effect = higher value
# Chain of Metabotropic glutamate receptor 5 (Homo sapiens) (P41594 whole entry, looked up): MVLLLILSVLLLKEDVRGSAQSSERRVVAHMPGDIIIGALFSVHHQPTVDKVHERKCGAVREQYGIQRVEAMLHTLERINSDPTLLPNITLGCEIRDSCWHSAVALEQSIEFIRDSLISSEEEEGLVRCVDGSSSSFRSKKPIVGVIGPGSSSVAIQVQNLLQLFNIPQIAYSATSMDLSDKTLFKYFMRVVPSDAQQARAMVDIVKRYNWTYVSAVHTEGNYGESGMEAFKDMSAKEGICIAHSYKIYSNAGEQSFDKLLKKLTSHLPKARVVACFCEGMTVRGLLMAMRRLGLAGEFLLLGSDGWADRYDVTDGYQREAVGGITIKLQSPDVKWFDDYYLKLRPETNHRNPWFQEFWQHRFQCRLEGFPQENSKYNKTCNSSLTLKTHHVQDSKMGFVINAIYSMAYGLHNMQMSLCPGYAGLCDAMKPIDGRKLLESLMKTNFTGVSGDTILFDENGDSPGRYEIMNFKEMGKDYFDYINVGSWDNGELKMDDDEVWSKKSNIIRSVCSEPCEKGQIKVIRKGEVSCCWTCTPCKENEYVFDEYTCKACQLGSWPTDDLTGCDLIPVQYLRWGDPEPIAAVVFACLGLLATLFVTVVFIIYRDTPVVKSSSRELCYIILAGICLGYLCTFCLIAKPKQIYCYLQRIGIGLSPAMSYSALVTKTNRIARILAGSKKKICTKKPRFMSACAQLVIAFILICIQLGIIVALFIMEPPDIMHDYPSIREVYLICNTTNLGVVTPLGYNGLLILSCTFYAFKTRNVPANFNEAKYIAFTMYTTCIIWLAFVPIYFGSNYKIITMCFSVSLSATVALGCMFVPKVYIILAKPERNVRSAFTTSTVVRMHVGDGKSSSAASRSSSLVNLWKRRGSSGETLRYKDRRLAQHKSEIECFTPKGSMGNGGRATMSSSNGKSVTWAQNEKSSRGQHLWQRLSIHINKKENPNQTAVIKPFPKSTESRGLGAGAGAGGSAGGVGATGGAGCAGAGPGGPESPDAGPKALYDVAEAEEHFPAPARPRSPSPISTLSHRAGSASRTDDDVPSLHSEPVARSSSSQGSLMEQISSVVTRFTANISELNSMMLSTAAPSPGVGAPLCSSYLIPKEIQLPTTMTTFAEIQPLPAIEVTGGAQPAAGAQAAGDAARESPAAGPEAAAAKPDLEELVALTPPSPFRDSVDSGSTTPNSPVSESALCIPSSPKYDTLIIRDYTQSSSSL
structure (smiles),measurement,value
COC(=O)c1ccc(-n2c(C)cc(C(=O)CSc3ccc(NC(C)=O)cc3)c2C)cc1,fold shift,1.45
